This is one part of a sample in which hits are shown more often than they occur.
RMI-FANCM inh: inhibitors of human RMI core complex binding to FANCM MM2; Fluorescence polarization, RMI core complex with F-MM2 peptide; active compounds read low; 0.58% of 70,000 active; FP signal (polarization) at 33 µM; in the data active = FP signal below about 40
* = called active by the depositor; ! = a repeat was not active.

Screening CC(C)(C)C(=O)Nc1ccc(C(=O)NCCNS(=O)(=O)c2ccc(Cl)cc2)cc1 returned RMI-FANCM inh 63.
CN1C(=O)C(C)(C)COc2ccc(NS(=O)(=O)c3ccc(F)cc3)cc21 was read as RMI-FANCM inh 64.
Screening N=C(N)SCCO returned RMI-FANCM inh 62.
For O=C(c1ccccc1I)N1CCN(c2ccc(N3CCCCC3)nn2)CC1 the results were RMI-FANCM inh 59.
Oc1c(Cl)cc(Cl)cc1C=Nc1ccc2c(c1)COCO2 was read as RMI-FANCM inh 37*.
Screening CC(=O)N1CCc2ccc(NC(=O)c3c(-c4ccccc4Cl)noc3C)cc21 returned RMI-FANCM inh 66.
For CC1(C)CC(=O)c2c(nc3sc(C(=O)Nc4nsc(-c5ccccc5)n4)c(N)c3c2-c2ccccc2)C1 the results were RMI-FANCM inh 105.
For Fc1ccc(-c2noc(-c3ccc4c(c3)CCO4)n2)cc1 the results were RMI-FANCM inh 59.
Nc1sc2c(c1-c1nc3ccccc3s1)CCCC2 was read as RMI-FANCM inh 144.
For O=c1oc2c(Cl)cc(Cl)cc2cc1-c1nc2ccccc2[nH]1 the results were RMI-FANCM inh 40*.
Screening C=CCn1c(SCC(=O)Nc2sc(-c3ccccc3)cc2C(N)=O)nc2sc(C)c(C)c2c1=O returned RMI-FANCM inh 73.
`Cc1nc2cc(NC(=O)c3ccn(C)n3)ccc2s1` gave RMI-FANCM inh 70.
`Cc1ccc(-n2ncc(C#N)c2N)c(C)c1` gave RMI-FANCM inh 56.
OCCN1CCN(c2cc(-c3ccccc3)nc3c(-c4ccc(Cl)cc4)cnn23)CC1 was read as RMI-FANCM inh 28*.
O=C1C=CC(=NS(=O)(=O)c2ccc3ccccc3c2)C=C1 was read as RMI-FANCM inh 37.
`COC(=O)c1ccccc1NC1=CC(=NS(=O)(=O)c2ccc(F)cc2)c2ccccc2C1=O` gave RMI-FANCM inh 57.
O=C1NN=CC1CCCN=Cc1cc(Cl)cc(Cl)c1O (stereo not given) was read as RMI-FANCM inh 24*.
Screening O=C(Cc1csc(SCc2ccc(Br)cc2)n1)NCc1ccccn1 returned RMI-FANCM inh 27*.
`N#Cc1c(N)nc(SCC(=O)c2ccc(O)c(O)c2)c(C#N)c1-c1ccc(OCc2ccccc2)cc1` gave RMI-FANCM inh 14*.
Screening CCCCCC/C=N\Nc1ccc([N+](=O)[O-])cc1[N+](=O)[O-] returned RMI-FANCM inh 53.
Screening CCOc1ccccc1CN1C(=O)C2(SC(NC(C)=O)=NN2C(C)=O)c2cccc(Cl)c21 (stereo not given) returned RMI-FANCM inh 22*.
CC(C)(C)C(=O)C/C(=N/Nc1nc(-c2ccccc2)c2cc(Br)ccc2n1)C(F)(F)C(F)(F)C(F)(F)F was read as RMI-FANCM inh 59.
`COc1ccc(-n2ccn(CC(=O)Nc3ccc(C)cc3Cl)c(=O)c2=O)cc1OC` gave RMI-FANCM inh 51.
For COC(=O)c1ccc(OCC(O)CN2CCN(CCN3C(=O)c4cccc5cccc(c45)C3=O)CC2)cc1 (stereo not given) the results were RMI-FANCM inh 56.
For COc1ccc(S(=O)(=O)N2CCCC2CNC(=O)c2ccc([N+](=O)[O-])cc2)cc1 (stereo not given) the results were RMI-FANCM inh 53.
Screening O=C(NC(=S)N1CCN(c2ccc(F)cc2)CC1)c1ccccc1 returned RMI-FANCM inh 59.
Cc1onc(-c2ccccc2)c1C(=O)NCCNC(=O)c1c(-c2ccccc2)noc1C was read as RMI-FANCM inh -22*.
For CCN1CCOc2ccc(NS(=O)(=O)C3CCCCC3)cc2C1=O the results were RMI-FANCM inh 55.
`Cc1nc(-n2nc(-c3ccco3)cc2NC(=O)CSCc2ccccc2)[nH]c(=O)c1C` gave RMI-FANCM inh 35*.
Screening O=C(Nc1ccccc1)c1csc(-c2ccccc2)n1 returned RMI-FANCM inh 66.
Cn1c(=O)cc2c3c(c(Br)ccc31)C(=O)c1ccccc1-2 was read as RMI-FANCM inh 60.
`Cc1ccccc1NC(=O)CSc1nc2c(cnn2-c2cccc(Cl)c2)c(=O)[nH]1` gave RMI-FANCM inh 64.
`O=C(NCC(c1ccco1)N1CCc2ccccc2C1)c1c(F)cccc1Cl` (stereo not given) gave RMI-FANCM inh 53.
For O/N=C\c1ccc(OC(F)(F)F)cc1 the results were RMI-FANCM inh 44.
`CCn1nccc1C(=O)Nc1sc2c(c1-c1nc3ccccc3s1)CCC(C)C2` (stereo not given) gave RMI-FANCM inh 70.
For COc1cccc2cc(C(=O)Nc3nnc(-c4ccc5c(c4)OCO5)o3)oc12 the results were RMI-FANCM inh 65.
`O=C(COc1ccccc1)N1CCN(c2ccc(-c3cccs3)nn2)CC1` gave RMI-FANCM inh 55.
`Oc1c(Br)cc(Br)cc1C=Nc1ccc(-c2ccccc2)cc1` gave RMI-FANCM inh 43.
Screening Oc1c(Cl)cc(Cl)cc1/C=N\NC(=S)Nc1cc(C(F)(F)F)cc(C(F)(F)F)c1 returned RMI-FANCM inh 79.
Cc1c(S(=O)(=O)CCNC(=O)Nc2ccccc2Cl)c2ccccc2n1C was read as RMI-FANCM inh 54.
Cc1ccc(/C=C/C(=O)O)cc1S(=O)(=O)N1CCCC1 was read as RMI-FANCM inh 61.
For CC(=O)C1=CN(c2ccccc2)C=C(C(C)=O)C1c1ccccc1 the results were RMI-FANCM inh 19*.
For O=C(Cn1cnc2c(sc3cccc(F)c32)c1=O)Nc1ccc2c(c1)OCCO2 the results were RMI-FANCM inh 140.
`COc1ccc(NC(=O)CCCSc2ccc(NC(C)=O)nn2)cc1OC` gave RMI-FANCM inh 62.
Screening CSc1ccccc1NC(=O)c1cc2nc(C)ccc2o1 returned RMI-FANCM inh 58.
CCOC(=O)/C(C#N)=C/c1ccc(-c2cccs2)s1 was read as RMI-FANCM inh 82.
`O=C(CN1C(=O)/C(=C/c2ccco2)SC1=S)Nc1ccc(C(=O)O)cc1` gave RMI-FANCM inh 64.
Screening COc1cc2cc3c4cc(OC)c(OC)cc4cc[n+]3c(C)c2cc1OC returned RMI-FANCM inh 12*!.
O=C(CSc1ncnc2c1nnn2-c1cccc(Cl)c1)NCC1CCCO1 (stereo not given) was read as RMI-FANCM inh 66.
`O=C(CCCn1c(SCC(=O)NCc2ccco2)nc2ccccc2c1=O)NCCc1ccccc1` gave RMI-FANCM inh 59.
For O=C(Nc1csc(-c2ccc(Oc3ccc(-c4nc(NC(=O)c5ccc(C(=O)c6ccccc6)cc5)cs4)cc3)cc2)n1)c1ccc(C(=O)c2ccccc2)cc1 the results were RMI-FANCM inh 25*.
`O=C1c2cc(Cl)c(Cl)cc2C(=O)N1c1ccc(Oc2ccccc2)cc1` gave RMI-FANCM inh 64.
CC(=O)c1c(C)nn(-c2ccccc2)c1-c1ccccc1[N+](=O)[O-] was read as RMI-FANCM inh 60.
For COC(=O)c1sc2ccccc2c1NC(=O)c1ccc(Br)s1 the results were RMI-FANCM inh 85.
Screening COC(=O)c1ccc2c(=O)n(CC(=O)NCCC3=CCCCC3)c(=S)[nH]c2c1 returned RMI-FANCM inh 87.
Screening COc1ccccc1Oc1ccc(S(=O)(=O)N(CC(F)(F)F)c2ccccc2)cc1 returned RMI-FANCM inh 65.
CC(C)(CCOC(=O)c1ccc([N+](=O)[O-])o1)Nc1ccc(C(F)(F)F)cc1[N+](=O)[O-] was read as RMI-FANCM inh 40*.
`CCC1CCCCN1S(=O)(=O)c1ccc(C(=O)Nc2nc3c(s2)Cc2ccccc2-3)cc1` (stereo not given) gave RMI-FANCM inh 50.
C=CCn1c(=NC(=O)COc2ccccc2)sc2cccc(OC)c21 was read as RMI-FANCM inh 58.
